Experiment [1] has as its target rat Constitutive Nitric Oxide Synthase (CNOS), Nos1 (gene 24598) (UniProt P29476). The experiment is described as follows: NVS_ENZ_rCNOS: NovaScreen (NVS) Enzymatic Assay for rat Constitutive Nitric Oxide Synthase (CNOS) (AID 2283236). An outline of the steps: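 Enzyme activity in rat brain membrane preparation, read 1 h after dosing by filter-based radiometric scintillation counting. Primary screen in duplicate at 25 uM; actives (e.g., ≥30% inhibition) then run in concentration-response up to 50 uM.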

Experiment [2] addresses guinea pig Opioid, Kappa 1 Receptor (OpiateK), OPRK1 (gene 100135587) (UniProt P41144). Kind of experiment: NVS_GPCR_gOpiateK: NovaScreen (NVS) G Protein-Coupled Receptor Assay for guinea pig Opioid, Kappa 1 Receptor (OpiateK) (AID 2283252).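 Also: radioligand displacement from kappa opioid receptor in guinea pig cerebellar membranes; active means reduced radioligand binding relative to DMSO.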 An outline of the steps:
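Guinea pig cerebellar membranes were incubated with a radioligand for 2 h after compound addition; bound radioactivity was read by filter-based scintillation counting. Loss of specific binding relative to DMSO baseline defined activity; primary screen at 25 uM in duplicate.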

In experiment [3] the target is sheep Cyclooxygenase-1 (Cox1), PTGS1 (gene 443551) (UniProt P05979). The experiment is described as follows: NVS_ENZ_oCOX1: NovaScreen (NVS) Enzymatic Assay for sheep Cyclooxygenase-1 (Cox1) (AID 2283239).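 Also: actives reduce cyclooxygenase activity so potencies are for inhibitors.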 The gist of the method: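 Cell-free colorimetric assay of enzyme activity in a native extract of ovine seminal vesicles. Absorbance was read 0.66 hour after compound addition. Loss of signal relative to the DMSO negative control was scored, with actives from the 25 uM duplicate primary screen retested in concentration series.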
Chain of sheep Cyclooxygenase-1 (Cox1), PTGS1 (gene 443551) (P05979 whole entry, looked up): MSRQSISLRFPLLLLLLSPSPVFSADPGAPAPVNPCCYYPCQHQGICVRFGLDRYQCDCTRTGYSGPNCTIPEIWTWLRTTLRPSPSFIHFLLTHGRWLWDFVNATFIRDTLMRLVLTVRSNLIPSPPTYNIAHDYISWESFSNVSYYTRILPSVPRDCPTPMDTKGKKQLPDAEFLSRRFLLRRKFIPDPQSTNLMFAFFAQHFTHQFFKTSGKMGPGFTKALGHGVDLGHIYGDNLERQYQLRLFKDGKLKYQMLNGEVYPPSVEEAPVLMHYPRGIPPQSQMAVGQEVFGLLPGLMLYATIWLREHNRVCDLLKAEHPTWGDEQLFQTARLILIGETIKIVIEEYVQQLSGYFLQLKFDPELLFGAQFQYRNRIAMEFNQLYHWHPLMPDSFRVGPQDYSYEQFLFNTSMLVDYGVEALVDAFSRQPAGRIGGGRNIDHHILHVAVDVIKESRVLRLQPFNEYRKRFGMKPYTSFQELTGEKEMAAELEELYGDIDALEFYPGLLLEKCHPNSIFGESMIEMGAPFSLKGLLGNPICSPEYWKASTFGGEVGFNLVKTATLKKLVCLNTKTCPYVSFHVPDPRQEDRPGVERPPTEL

Experiment [4] concerns the target human Serotonin, 5-Hydroxytryptamine Receptor 5A (5HT5A), HTR5A (gene 3361) (UniProt P47898). Kind of experiment: NVS_GPCR_h5HT5A: NovaScreen (NVS) G Protein-Coupled Receptor Assay for human Serotonin, 5-Hydroxytryptamine Receptor 5A (5HT5A) (AID 2283251). An outline of the steps:
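Cell-free radioligand displacement binding on HEK293-derived membrane protein, 1 h incubation, filter-based scintillation counting. Primary screen in duplicate at 25 uM, actives followed in concentration series; loss of signal fitted versus DMSO.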

For experiment [5], the target named is human Serotonin, 5-Hydroxytryptamine Receptor 7 (5HT7), HTR7 (gene 3363) (UniProt P34969). The experiment is described as follows: NVS_GPCR_h5HT7: NovaScreen (NVS) G Protein-Coupled Receptor Assay for human Serotonin, 5-Hydroxytryptamine Receptor 7 (5HT7) (AID 2283255).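 Also: hits reduce specific radioligand binding relative to DMSO.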 An outline of the steps: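 Radioligand displacement on membranes from CHO cells expressing human 5HT7, 1 h incubation, filter-based scintillation counting. Primary screen used a single 25 uM concentration in duplicate; actives were followed up in concentration series.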
Chain of human Serotonin, 5-Hydroxytryptamine Receptor 7 (5HT7), HTR7 (gene 3363) (P34969 whole entry, looked up): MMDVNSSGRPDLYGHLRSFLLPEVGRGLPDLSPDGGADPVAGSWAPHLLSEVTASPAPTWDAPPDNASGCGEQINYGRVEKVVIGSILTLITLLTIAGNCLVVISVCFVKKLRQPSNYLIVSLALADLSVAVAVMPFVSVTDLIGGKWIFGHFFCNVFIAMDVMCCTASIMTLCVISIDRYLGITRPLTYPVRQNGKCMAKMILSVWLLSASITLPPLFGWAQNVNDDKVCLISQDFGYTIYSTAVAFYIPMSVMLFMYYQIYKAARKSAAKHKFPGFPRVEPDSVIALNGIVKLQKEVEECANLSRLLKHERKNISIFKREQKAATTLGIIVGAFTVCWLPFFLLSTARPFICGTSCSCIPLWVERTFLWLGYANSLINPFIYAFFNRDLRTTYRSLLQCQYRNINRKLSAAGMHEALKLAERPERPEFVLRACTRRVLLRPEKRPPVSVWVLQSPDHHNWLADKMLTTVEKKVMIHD

Experiment [6] deals with human Adrenergic, Beta 1 Receptor (Adrb1), ADRB1 (gene 153) (UniProt P08588). Kind of experiment: NVS_GPCR_hAdrb1: NovaScreen (NVS) G Protein-Coupled Receptor Assay for human Adrenergic, Beta 1 Receptor (Adrb1) (AID 2283258). An outline of the steps:
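Cell-free radioligand displacement on receptor from human neuroepithelioma cells; 2 h after dosing, filter-based scintillation counting. Primary screen in duplicate at 25 uM, actives retested in concentration series; loss of signal vs DMSO baseline.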

The target of experiment [7] is human Adrenergic, Alpha 2c Receptor (Adra2C), ADRA2C (gene 152) (UniProt P18825). Kind of experiment: NVS_GPCR_hAdra2C: NovaScreen (NVS) G Protein-Coupled Receptor Assay for human Adrenergic, Alpha 2c Receptor (Adra2C) (AID 2283259). The gist of the method: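 Radioligand binding on Sf9-expressed receptor membranes, 1 h after chemical dosing, filter-based scintillation read-out. Loss of binding fitted positively versus DMSO; primary duplicate screen at 25 uM, actives retested in concentration series.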
Chain of human Adrenergic, Alpha 2c Receptor (Adra2C), ADRA2C (gene 152) (P18825 whole entry, looked up): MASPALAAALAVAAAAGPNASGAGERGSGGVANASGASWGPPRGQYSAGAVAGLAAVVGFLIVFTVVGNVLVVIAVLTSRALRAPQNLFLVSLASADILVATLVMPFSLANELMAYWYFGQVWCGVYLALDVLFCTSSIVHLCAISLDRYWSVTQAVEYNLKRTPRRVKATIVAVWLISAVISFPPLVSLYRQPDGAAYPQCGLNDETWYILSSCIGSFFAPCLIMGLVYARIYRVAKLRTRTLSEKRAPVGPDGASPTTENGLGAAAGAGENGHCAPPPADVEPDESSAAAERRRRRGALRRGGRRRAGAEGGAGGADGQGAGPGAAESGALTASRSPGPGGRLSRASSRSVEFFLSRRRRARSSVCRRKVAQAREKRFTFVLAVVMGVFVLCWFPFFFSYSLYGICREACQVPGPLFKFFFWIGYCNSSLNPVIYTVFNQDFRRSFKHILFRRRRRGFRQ

The target of experiment [8] is rat Catechol-O-Methyl Transferase (COMT), Comt (gene 24267) (UniProt P22734). Kind of experiment: NVS_ENZ_rCOMT: NovaScreen (NVS) Enzymatic Assay for rat Catechol-O-Methyl Transferase (COMT) (AID 2283235). The gist of the method: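 Cell-free enzyme activity with protein extracted from rat dorsal striatum, measured by HPLC with absorbance detection. Compounds screened at 25 uM in duplicate; actives then run in concentration-response up to 50 uM, loss of signal versus DMSO.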

The target in experiment [9] is human Serotonin, 5-Hydroxytryptamine Receptor 2A (5HT2A), HTR2A (gene 3356) (UniProt P28223). The experiment is described as follows: NVS_GPCR_h5HT2A: NovaScreen (NVS) G Protein-Coupled Receptor Assay for human Serotonin, 5-Hydroxytryptamine Receptor 2A (5HT2A) (AID 2283249). An outline of the steps:
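Human cortex membranes, cell-free radioligand binding; filter-based scintillation read 1.5 h after dosing. Duplicate screen at 25 uM first; displacement of specific binding (loss of signal) versus DMSO.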

Experiment [10] has as its target bovine Dopamine Receptor (DR), Non-selective Binding, DRD1 (gene 281125) (UniProt Q95136). Kind of experiment: NVS_GPCR_bDR_NonSelective: NovaScreen (NVS) G Protein-Coupled Receptor Assay for bovine Dopamine Receptor (DR), Non-selective Binding (AID 2283241). The gist of the method:
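Bovine striatal membranes; radioligand displacement read by filtration and scintillation counting 1 h after dosing, loss of signal vs DMSO. Screened in duplicate at 25 uM, then concentration-response for hits.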

For experiment [11], the system named is bovine Histamine 1 Receptor (H1), gene 281231. Kind of experiment: NVS_GPCR_bH1: NovaScreen (NVS) G Protein-Coupled Receptor Assay for bovine Histamine 1 Receptor (H1) (AID 2283246). An outline of the steps: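 Radioligand displacement on bovine cerebellar membranes, 1 h after dosing, filter-based scintillation read-out; loss of signal vs DMSO. Duplicate single-concentration screen at 25 uM, then concentration-response up to 50 uM for hits.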

Experiment [12] concerns the target human Adrenergic, Alpha 2A Receptor (Adra2A), ADRA2A (gene 150) (UniProt P08913). The experiment is described as follows: NVS_GPCR_hAdra2A: NovaScreen (NVS) G Protein-Coupled Receptor Assay for human Adrenergic, Alpha 2A Receptor (Adra2A) (AID 2283257). The gist of the method:
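Radioligand filter-binding was run on HT29-derived membranes, cell-free, read by scintillation counting 1 h after dosing. Primary screening was in duplicate at 25 uM, with concentration series in follow-up. Loss of signal versus DMSO indicates displacement.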

Experiment [13] has as its target human Adenosine A2a Receptor (AdoRA2a), ADORA2A (gene 135) (UniProt P29274). Kind of experiment: NVS_GPCR_hAdoRA2a: NovaScreen (NVS) G Protein-Coupled Receptor Assay for human Adenosine A2a Receptor (AdoRA2a) (AID 2283256). The gist of the method:
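Radioligand displacement on HEK293-derived membrane protein, cell-free; filter-based scintillation counting 1.5 hours after dosing, loss of signal vs DMSO. Single-point duplicate screen at 25 uM, actives retested in concentration series.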

The test system of experiment [14] is bovine Angiotensin II Receptor Type 2 (AT2), gene 407157. Kind of experiment: NVS_GPCR_bAT2: NovaScreen (NVS) G Protein-Coupled Receptor Assay for bovine Angiotensin II Receptor Type 2 (AT2) (AID 2283240). The gist of the method: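 Radioligand displacement on bovine cerebellar membranes, 1 hour incubation, filter-based scintillation counting; loss of signal vs DMSO. Duplicate single-point screen at 25 uM, then concentration-response to 50 uM maximum.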

Experiment [15] relates to guinea pig Leukotriene B4 Receptor (LTB4), gene 100379538. Kind of experiment: NVS_GPCR_gLTB4: NovaScreen (NVS) G Protein-Coupled Receptor Assay for guinea pig Leukotriene B4 Receptor (LTB4) (AID 2283247). An outline of the steps: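 Radioligand displacement on guinea pig spleen membranes, filter-based scintillation counting 2 h after dosing. Primary duplicate single point at 25 uM; hits over threshold (e.g. 30% inhibition) run in concentration-response up to 50 uM, DMSO baseline.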

In experiment [16] the test system is guinea pig Muscarinic, Peripheral (Mperiperal) Receptor, Non-selective Binding, gene 100379235. The experiment is described as follows: NVS_GPCR_gMPeripheral_NonSelective: NovaScreen (NVS) G Protein-Coupled Receptor Assay for guinea pig Muscarinic, Peripheral (Mperiperal) Receptor, Non-selective Binding (AID 2283250). An outline of the steps: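 Guinea pig bladder membranes, radioligand binding read 1 h after dosing by filter scintillation counting; loss of signal vs DMSO. Primary duplicate screen at 25 uM, then concentration-response up to 50 uM.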

The values that follow come from PubChem BioAssay (EPA / NIEHS).

Records with an inconclusive call do not appear. Activity calls are given as the source filed them. The calls were made as follows: active = hit-call score of the fitted dose curve at least 0.9, where 1 is the maximum; inconclusive = response in the unintended direction; inactive = score below 0.9.

The AC50 is the concentration at which the activity in the assay is half-maximal.

Chain of rat Constitutive Nitric Oxide Synthase (CNOS), Nos1 (gene 24598) (P29476 whole entry, looked up): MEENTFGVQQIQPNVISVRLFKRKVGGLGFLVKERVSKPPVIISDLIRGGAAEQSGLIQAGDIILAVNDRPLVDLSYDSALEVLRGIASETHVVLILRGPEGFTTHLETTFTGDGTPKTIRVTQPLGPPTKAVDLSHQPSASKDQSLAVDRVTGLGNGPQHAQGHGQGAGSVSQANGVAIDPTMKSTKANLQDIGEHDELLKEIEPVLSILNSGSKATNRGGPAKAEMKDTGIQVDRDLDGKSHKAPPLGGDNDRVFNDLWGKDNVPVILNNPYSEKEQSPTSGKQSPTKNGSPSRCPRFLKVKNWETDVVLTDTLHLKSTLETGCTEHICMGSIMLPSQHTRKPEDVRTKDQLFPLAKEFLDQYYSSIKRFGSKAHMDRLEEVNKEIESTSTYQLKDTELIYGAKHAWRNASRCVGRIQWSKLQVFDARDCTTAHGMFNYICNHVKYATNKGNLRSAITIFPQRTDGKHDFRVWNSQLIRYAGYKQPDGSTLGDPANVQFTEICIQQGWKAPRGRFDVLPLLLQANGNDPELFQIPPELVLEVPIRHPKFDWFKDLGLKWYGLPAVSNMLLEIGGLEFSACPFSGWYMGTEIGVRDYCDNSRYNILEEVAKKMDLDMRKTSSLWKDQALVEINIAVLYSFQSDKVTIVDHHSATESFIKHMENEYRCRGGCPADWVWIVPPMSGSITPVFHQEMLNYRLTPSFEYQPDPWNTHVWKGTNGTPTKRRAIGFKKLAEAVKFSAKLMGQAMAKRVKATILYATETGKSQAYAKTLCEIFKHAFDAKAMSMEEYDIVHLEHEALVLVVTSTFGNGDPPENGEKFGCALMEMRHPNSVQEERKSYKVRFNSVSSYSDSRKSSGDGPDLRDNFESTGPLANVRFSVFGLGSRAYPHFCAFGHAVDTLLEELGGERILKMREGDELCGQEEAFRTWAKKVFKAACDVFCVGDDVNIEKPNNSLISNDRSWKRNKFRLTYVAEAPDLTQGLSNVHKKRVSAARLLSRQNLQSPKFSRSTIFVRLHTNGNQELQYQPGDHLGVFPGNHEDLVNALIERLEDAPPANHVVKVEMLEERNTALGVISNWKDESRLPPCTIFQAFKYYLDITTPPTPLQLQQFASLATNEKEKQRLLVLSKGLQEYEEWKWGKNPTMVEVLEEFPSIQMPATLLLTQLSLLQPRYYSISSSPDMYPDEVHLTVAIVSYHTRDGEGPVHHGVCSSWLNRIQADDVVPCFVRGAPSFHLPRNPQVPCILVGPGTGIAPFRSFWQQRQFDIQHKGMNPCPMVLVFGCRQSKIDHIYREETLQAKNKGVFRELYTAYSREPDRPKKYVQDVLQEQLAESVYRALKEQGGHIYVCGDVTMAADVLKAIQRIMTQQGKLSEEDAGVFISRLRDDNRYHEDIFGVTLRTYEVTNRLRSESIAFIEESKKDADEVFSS
Chain of human Serotonin, 5-Hydroxytryptamine Receptor 2A (5HT2A), HTR2A (gene 3356) (P28223 whole entry, looked up): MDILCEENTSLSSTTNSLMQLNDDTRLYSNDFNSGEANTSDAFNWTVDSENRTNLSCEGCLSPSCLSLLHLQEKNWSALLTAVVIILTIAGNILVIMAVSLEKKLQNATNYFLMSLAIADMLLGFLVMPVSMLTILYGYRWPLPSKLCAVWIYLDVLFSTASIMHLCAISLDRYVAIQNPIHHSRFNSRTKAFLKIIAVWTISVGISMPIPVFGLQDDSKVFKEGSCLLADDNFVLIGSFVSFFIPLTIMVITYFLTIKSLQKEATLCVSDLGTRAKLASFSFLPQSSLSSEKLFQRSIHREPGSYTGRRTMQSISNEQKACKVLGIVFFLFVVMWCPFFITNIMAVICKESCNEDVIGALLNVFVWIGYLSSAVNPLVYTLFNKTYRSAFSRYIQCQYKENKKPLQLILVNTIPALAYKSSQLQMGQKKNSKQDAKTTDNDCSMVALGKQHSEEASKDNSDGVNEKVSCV
Chain of human Adrenergic, Beta 1 Receptor (Adrb1), ADRB1 (gene 153) (P08588 whole entry, looked up): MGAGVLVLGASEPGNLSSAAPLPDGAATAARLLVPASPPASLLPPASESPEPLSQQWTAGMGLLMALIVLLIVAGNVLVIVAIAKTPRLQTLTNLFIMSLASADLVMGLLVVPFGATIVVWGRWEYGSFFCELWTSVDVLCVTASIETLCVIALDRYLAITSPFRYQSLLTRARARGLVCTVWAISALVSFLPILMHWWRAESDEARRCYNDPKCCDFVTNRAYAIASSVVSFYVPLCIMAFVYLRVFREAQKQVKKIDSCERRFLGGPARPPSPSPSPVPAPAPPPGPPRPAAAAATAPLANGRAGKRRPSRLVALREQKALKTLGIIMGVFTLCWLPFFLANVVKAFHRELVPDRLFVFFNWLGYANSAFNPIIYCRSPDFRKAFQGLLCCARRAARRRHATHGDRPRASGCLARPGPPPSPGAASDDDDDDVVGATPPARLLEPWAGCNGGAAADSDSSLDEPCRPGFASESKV
Chain of human Adrenergic, Alpha 2A Receptor (Adra2A), ADRA2A (gene 150) (P08913 whole entry, looked up): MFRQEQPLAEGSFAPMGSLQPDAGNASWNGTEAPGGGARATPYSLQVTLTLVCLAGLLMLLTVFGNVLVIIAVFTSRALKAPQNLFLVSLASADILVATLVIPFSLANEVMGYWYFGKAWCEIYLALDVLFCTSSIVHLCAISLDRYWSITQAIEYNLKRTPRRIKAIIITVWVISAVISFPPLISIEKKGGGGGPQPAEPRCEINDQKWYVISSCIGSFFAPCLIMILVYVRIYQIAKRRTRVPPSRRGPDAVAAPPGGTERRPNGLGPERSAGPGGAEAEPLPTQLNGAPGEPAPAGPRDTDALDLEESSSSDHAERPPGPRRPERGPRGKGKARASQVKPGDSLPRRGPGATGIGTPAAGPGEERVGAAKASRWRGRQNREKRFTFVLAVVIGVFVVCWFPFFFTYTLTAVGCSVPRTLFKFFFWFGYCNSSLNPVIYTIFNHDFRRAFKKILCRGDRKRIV
Chain of guinea pig Opioid, Kappa 1 Receptor (OpiateK), OPRK1 (gene 100135587) (P41144 whole entry, looked up): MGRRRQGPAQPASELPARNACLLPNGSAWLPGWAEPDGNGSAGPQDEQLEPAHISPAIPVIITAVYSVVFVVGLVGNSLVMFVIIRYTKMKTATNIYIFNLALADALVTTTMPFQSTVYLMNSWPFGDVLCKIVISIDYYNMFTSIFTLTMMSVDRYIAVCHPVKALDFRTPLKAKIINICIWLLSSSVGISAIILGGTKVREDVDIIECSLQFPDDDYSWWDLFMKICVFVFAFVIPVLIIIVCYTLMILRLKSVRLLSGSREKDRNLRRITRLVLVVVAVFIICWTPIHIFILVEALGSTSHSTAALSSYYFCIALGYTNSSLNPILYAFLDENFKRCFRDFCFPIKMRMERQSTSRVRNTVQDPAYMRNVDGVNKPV

Take `CN(C)c1ccc(N=NS(=O)(=O)O)cc1`: the result in experiment [1] was inactive. Also, the AC50 in experiment [2] is 8.61 µM (active).

For `CCCCCCc1ccc(O)cc1O`, the concentration at half-maximal activity (AC50) was 5.25 µM (active) in experiment [3], 25 µM (active) in experiment [5], 25 µM (active) in [6] and 6.31 µM (active) in experiment [7]. Moreover, the result in experiment [4] was inactive.

Turning to `CC(C)CCO`, in [8], the outcome was inactive.

For `CC/C(=C\C(=N/O)C(N)=O)C(C)[N+](=O)[O-]` (centres undefined), the compound was classed as inactive in [1] and in experiment [9].

As for `O=c1[nH]c2ccc(S(=O)CCN3CCC(Cc4ccc(F)cc4)CC3)cc2o1` (centres undefined), the compound was classed as inactive in experiment [1] and in experiment [2]. Also, the AC50 is 6.78 µM (active) in experiment [10]; 3.91 µM (active) in [11]; 2.59 µM (active) in [9]; 0.534 µM (active) in experiment [5]; 0.837 µM (active) in experiment [12]; 1.96 µM (active) in experiment [7].

Take `COCCOCCOCCOC`: in experiment [3], the compound was classed as inactive.

In the case of `Oc1ccc2c(c1)-c1ccccc1C2`, the outcome in experiment [3] and in [5] was inactive. Moreover, the AC50 in [13] is 25 µM (active).

On to `O=C1OC(=O)C2C3C=CC(C3)C12` (centres undefined), for which, in experiment [3], the result was inactive.

For the compound `O=C(NS(=O)(=O)/C=C/c1ccccc1)c1ccc(F)cc1Cl`, the AC50 was 15 µM (active) in experiment [14] and 12.4 µM (active) in experiment [15].

As for `CC(C)=CCCC(C)CCO` (centres undefined), the outcome in experiment [1] was inactive. In addition, the AC50 in experiment [3] is 21.6 µM (active).

As for `C[C@](N)(Cc1ccc(O)c(O)c1)C(=O)O`, the AC50 in experiment [3] was 2.33 µM (active).

For the compound `COc1cccc(-c2ccc(/C=C\CN3CCCCCC3)cc2Cl)c1`, the concentration at half-maximal activity (AC50) in experiment [1] is 29.9 µM (active); in experiment [10], 36.4 µM (active); in experiment [11], 8.81 µM (active); in [9], 15.8 µM (active); in experiment [16], 11.1 µM (active); in [4], 22.6 µM (active). Moreover, the concentration at half-maximal activity (AC50) in [5] is 17.5 µM (active); in experiment [12], 8.54 µM (active); in experiment [6] it was 22.6 µM (active); in experiment [7] it was 0.401 µM (active).

For `Nc1nc2ncc(CNc3ccc(C(=O)N[C@@H](CCC(=O)O)C(=O)O)cc3)nc2c(=O)[nH]1`, the AC50 in [3] is 11 µM (active).
